Screening data from PubChem.
Most compounds without a hit are left out; they make up all but 1.9% or so of the library.
Bcl-xL primary: inhibitors of human Bcl-xL, primary screen, biochemical, fluorescence polarization, HTS; Bcl-2-like protein 1 (Homo sapiens), Q07817; GST-Bcl-xL / FITC-Bim BH3 peptide fluorescence polarization; inhibition, % at 10.9 µM; hit rate 0.7% among 320,000; AID 2129, 2009;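 active = inhibition above the mean of all tested compounds plus 3 SD, cutoff set per campaign, cut at about 30% in these data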;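 also: inhibitors lower millipolarization by displacing the labeled peptide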
Target sequence (Q07817 whole entry, looked up): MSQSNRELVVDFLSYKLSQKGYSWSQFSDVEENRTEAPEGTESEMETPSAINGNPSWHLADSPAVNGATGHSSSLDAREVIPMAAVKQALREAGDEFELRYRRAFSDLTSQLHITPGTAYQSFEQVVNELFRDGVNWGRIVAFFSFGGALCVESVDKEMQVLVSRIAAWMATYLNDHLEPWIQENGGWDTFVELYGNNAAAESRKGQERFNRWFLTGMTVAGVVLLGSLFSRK
LANA-H2B inh: blockers of LANA interaction with H2A/H2B – biochemical, FP readout, HTS, primary screen; cell-free LANA-H2A/H2B peptide, fluorescence polarization; Protein LANA1 (Human herpesvirus 8 type P (isolate GK18)), Q9QR71; AID 2629, 2010; inhibition, % (concentration not given with the values); hit rate 0.6% among 320,000; in the data active = inhibition mostly above about 10%, no sharp cut-off; inactive = mostly below about 6.7%
GLD-1 RNA inh: GLD-1/TGE RNA complex disruptors, primary screen, biochemical, fluorescence polarization; Female germline-specific tumor suppressor gld-1 (Caenorhabditis elegans), Q17339; purified GLD-1 + fluorescein TGE RNA; inhibition, % at 5.96 µM; hit rate 0.44% among 320,000; AID 2280, 2010;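 active = percent inhibition above a per-plate cutoff, the plate mean of test compounds plus 3 SD, cut at about 30% in these data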
MCL1 BIM primary: inhibitors of MCL1 binding to BIM-BH3, primary screen, biochemical, fluorescence polarization; AID 2057, 2009; inhibition, % at 10.9 µM; hit rate 0.68% among 320,000; Induced myeloid leukemia cell differentiation protein Mcl-1 (Homo sapiens), Q07820; GST-MCL1 / FITC-Bim-BH3 fluorescence polarization;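 active = inhibition above the mean inhibition of all tested compounds plus 3 SD, set per campaign, cut at about 40% in these data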;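 also: higher means more loss of mP so more displacement of Bim peptide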
Target sequence (Q07820 whole entry, looked up): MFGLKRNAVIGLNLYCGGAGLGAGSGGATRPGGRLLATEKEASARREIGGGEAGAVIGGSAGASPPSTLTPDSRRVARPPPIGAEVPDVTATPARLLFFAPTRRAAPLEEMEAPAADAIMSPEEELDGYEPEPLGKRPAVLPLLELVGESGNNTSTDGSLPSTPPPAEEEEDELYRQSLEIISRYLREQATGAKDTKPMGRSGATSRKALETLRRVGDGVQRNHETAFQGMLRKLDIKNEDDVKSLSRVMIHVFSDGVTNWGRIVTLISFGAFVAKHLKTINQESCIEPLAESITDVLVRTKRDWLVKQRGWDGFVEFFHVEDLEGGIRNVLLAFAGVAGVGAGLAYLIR
Yeast superoxide: reduction of superoxide in aged yeast, primary screen, HTS; S. cerevisiae aged cells, superoxide DHE fluorescence; stronger effect = lower value; superoxide response (% of plate mean), % at 10 µM; hit rate 0.18% among 330,000;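 active = superoxide response under a set limit, about three screen SD below normal, cut at about 65% in these data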;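 also: yeast aged for seven days with compound at 30 °C before DHE staining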
MEX-5 binding: MEX-5 zinc finger RNA-binding disruptors – biochemical, C. elegans, fluorescence polarization, MLPCN library, primary screen. AID 1832, 2009. MEX-5/FITC-TCR2 RNA binding; stronger effect = lower value. hit rate 0.38% among 300,000. activity score (negative = inhibition of binding), % at 10 µM. Zinc finger protein mex-5 (Caenorhabditis elegans), Q9XUB2;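 active = inhibition past about -25% in most replicates, and total fluorescence under double the plate's negative control median, limit read from the data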
Hits are given with their value; n = inactive; u = inconclusive; x = not tested or not shown; + = active, no number.

SMILES	Bcl-xL primary	LANA-H2B inh	GLD-1 RNA inh	MCL1 BIM primary	Yeast superoxide	MEX-5 binding
CC(Sc1nnc(C2CC2)n1Cc1ccccc1)C(=O)N1CCNC1=O (stereo unspecified)	n	n	n	n	n	x
NS(=O)(=O)c1c(Sc2ccccc2C(=O)O)ccc2ccccc12	34.8	n	n	45.8	n	n
Oc1cc2c(cc1O)C(c1ccccc1)CNCC2 (stereo unspecified)	n	n	n	n	n	-30.3
CN(C)CCCN1C(=O)c2cccc3c(Br)ccc(c23)C1=O	35	n	n	n	n	u
COc1ccc(NS(=O)(=O)c2cc(C(=O)NNC(=O)c3ccncc3)ccc2OC)c(OC)c1	x	n	n	x	n	x
O=C(CCc1nc2ccccc2c(=O)[nH]1)N1CCCc2ccccc21	51	n	n	43	n	n
CCN(CC)/C(Sc1ccccc1)=C(\C(Cl)=C(Cl)Cl)[N+](=O)[O-]	n	69.6	n	n	n	n
COc1ccc(Cl)cc1NC(=O)CN(C)C(=O)c1cc(-c2ccncc2)nc2ccccc12	n	n	n	n	n	n
Cc1cccc[n+]1C1C(c2ccc([N+](=O)[O-])cc2)C(C#N)=C(C(=C=[N-])C#N)NC1(O)C1CC1 (stereo unspecified)	31	n	n	n	n	n
CCCNC(=O)c1ccc2c(=O)c(O)c(-c3ccc(F)cc3)[nH]c2c1	n	n	n	n	n	-89.8
c1ccc2c(c1)OCC(c1nnc3n1-c1ccccc1SC3)O2 (stereo unspecified)	n	17	n	n	n	n
CCc1c2ccccc2nn1-c1ccccc1C(=O)C(C)=O	n	10	n	n	n	n
CS(=O)(=O)Oc1ccc2c(c1)O/C(=C\C=C\c1ccccc1)C2=O	n	n	n	n	n	-41.8
O=C(C[C@H]1C/C=C\CC[C@H](Cc2ccc(F)cc2)C(=O)O[C@H](c2ccccc2)CNC1=O)N[C@H](CO)Cc1ccccc1	x	+	n	x	n	x
CC(=O)Oc1cc2c3c(c1)/C(=C1/SC(=S)NC1=O)C(=O)N3C(C)(C)C=C2C	50	n	n	n	n	n
O=C1c2ccccc2C(=O)N1CSc1nnc(Nc2ccccc2F)s1	n	n	n	n	61.0	n
CCOC(=O)C1=C(C)NC(=O)/C1=C\N(C)C	37.8	n	n	n	n	n
CCn1cc(C(=O)OCC(=O)N(C)Cc2ccccc2)c(=O)c2ccc(C)nc21	n	61	n	n	n	n
CCOc1ncccc1C(=O)OCC(=O)NCc1ccccc1	x	n	n	x	n	x
CC(CNC(=O)CN1C(=O)NC2(CCOc3ccccc32)C1=O)c1ccccc1 (stereo unspecified)	n	n	n	n	n	x
CCOC(=O)c1cnc2cc(C)ccn2c1=O	n	n	n	n	n	n
O=C1OC[C@H]2CCCN2C(=O)[C@@H](CC(=O)N(CCO)Cc2ccccc2)C/C=C\CC[C@H]1Cc1ccc(F)cc1	x	n	n	x	n	x
CCOc1ccc(CCn2c(-c3ccco3)nc3ccccc3c2=O)cc1OCC	n	10.8	n	n	n	n
O=C(NCCCN1CCCC1)c1ccc(CS(=O)(=O)c2c(Cl)cccc2Cl)o1	n	n	n	n	n	n
Clc1ccc(/C=N/Nc2ncnc3nc[nH]c23)cc1	n	n	n	n	n	n
SMILES	Bcl-xL primary	LANA-H2B inh	GLD-1 RNA inh	MCL1 BIM primary	Yeast superoxide	MEX-5 binding
CCN1/C(=C/c2ccc3cccc(C)c3[n+]2CC)Sc2ccccc21	n	n	47	n	n	u
COc1ccc2c(c1)c1nnc(SCC(=O)N3C(C)CCCC3C)nc1n2C (stereo unspecified)	n	n	n	n	n	n
COc1ccc(-n2ccnc(SCC(=O)NCc3ccccc3Cl)c2=O)cc1	n	n	n	n	n	n
CCOC(=O)c1cc(C(C)(C)C)nc(SC)c1C#N	n	30	n	n	n	n
CN1CCCN(C(c2ccccc2)c2ccc(Cl)cc2)CC1 (stereo unspecified)	n	29	n	n	n	n
C[C@@H]1NC(=O)c2cc([N+](=O)[O-])cc(I)c2NCC[C@@H](C(N)=O)NC(=O)[C@H](CC(N)=O)NC1=O	n	18.4	n	n	n	x
CCC(NC(=S)NC1CCCCC1)c1ccc(C(C)C)cc1 (stereo unspecified)	x	n	x	x	n	n
Oc1ccc2ccccc2c1/C=N/Nc1nnc(-c2ncc[nH]2)c2ccccc12	n	n	n	n	n	-35
CN1CCCN(C(=O)c2cccc(Br)c2)CC1	n	12	n	n	n	n
O=C(CN1C(=O)c2ccccc2C1=O)OCC(=O)N1CCCCC1	x	n	n	x	n	x
CCOC(=O)c1cnc2ccccc2c1NCc1ccco1	n	n	n	n	n	n
CCc1ccc(CN(C)C(=O)C2CCC(=O)N(CCc3ccc(OC)cc3)C2)nc1 (stereo unspecified)	n	29	n	n	n	n
CCOC(=O)C1CCCN(c2c(NCCN(CC)c3ccccc3)c(=O)c2=O)C1 (stereo unspecified)	n	n	n	n	n	n
Cc1ccc(N2CC(C(=O)OCC(=O)NNC(=O)c3ccccc3)CC2=O)cc1 (stereo unspecified)	n	n	n	n	n	n
CCN(CC)c1ccc(C2Nc3cccc4cccc(c34)N2)cc1	n	n	n	n	n	n
COc1ccc(NC(=O)COC(=O)C2CCN(S(=O)(=O)c3cccs3)CC2)cc1OC	x	n	n	x	n	x
Cc1ccc(SCc2nc(N)nc(Nc3ccccc3C)n2)c(C)c1	n	64	n	n	n	n
CCN1CCc2c(sc(NC(=O)c3ccc4ccccc4c3)c2C(N)=O)C1	n	n	n	n	n	-46
Cc1nc2c3ccccc3nc(NNC(=O)CCC(=O)NC3CCCC3)n2n1	n	n	n	n	n	n
COc1ccc(N2C(=O)CSC2c2cccc(F)c2)cc1 (stereo unspecified)	n	8.4	n	n	n	n
Cc1cc(C)c(C(=O)OCC(=O)Nc2cccc(S(=O)(=O)N3CCCCC3)c2)c(C)c1	n	n	n	n	n	n
CCN1CCN(S(=O)(=O)c2ccc(C(=O)Nc3sc4c(c3C(N)=O)CCN(CC)C4)cc2)CC1	n	n	n	n	n	n
CC(C)(C)NC(=O)C(c1ccc(-c2ccccc2)cc1)N(C[C@H]1CC[C@@H]([C@@H]2CC[C@H](CO)O2)O1)C(=O)c1ccccc1F (stereo partly specified)	x	x	x	x	n	x
COc1cc2c(cc1OC)CN(C(=O)c1ccc(Cl)c(S(=O)(=O)N3CCCC3)c1)CC2	x	n	n	x	n	x
